# Measured values as given in PubChem BioAssay (NCI).
# About 79,000 compounds went through this panel and 15% of them were active in at least one assay; those are over-represented in the sample as a whole. Values without a mark were called inactive. The source made the active and inactive calls. Cut-off read from the data, not from the text of the source: active = growth inhibition above about 70%; inactive = the rest.
# Tests used:
# [1] = NCI Yeast Anticancer Drug Screen. Data for the wt1 strain (AID 149);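 note: 0% = growth of vehicle-treated wt1 cultures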; conditions: S. cerevisiae wt1 strain (SPY 50644) growth inhibition, stronger effect = higher value
# In short: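 Readout: yeast growth inhibition, normalised to vehicle controls, in the wt1 strain exposed to test compounds.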
# [2] = NCI Yeast Anticancer Drug Screen. Data for the rad50EPP+ strain (AID 151);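 note: 0% = growth of vehicle-treated control cultures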; conditions: S. cerevisiae rad50 mutant strain, stronger effect = higher value
# In short: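 Genetically defined yeast (rad50EPP+, DNA damage repair alteration) is grown with compound, and inhibition of growth is expressed relative to vehicle-treated controls.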
# [3] = NCI Yeast Anticancer Drug Screen. Data for the mgt1 strain (AID 153); conditions: S. cerevisiae mgt1 mutant growth inhibition, stronger effect = higher value
# In short: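 In the mgt1 strain, test compounds were added and growth inhibition was determined relative to vehicle-treated controls.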
# [4] = NCI Yeast Anticancer Drug Screen. Data for the rad50 strain (AID 155);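 note: 0% = growth of vehicle-only cultures of the same strain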; conditions: S. cerevisiae rad50 strain growth inhibition, stronger effect = higher value
# In short: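 Compounds were tested on a yeast strain with an engineered DNA damage repair alteration; the reported value is growth inhibition normalised to vehicle treatment.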
# [5] = NCI Yeast Anticancer Drug Screen. Data for the mec2-1 strain (AID 157); conditions: S. cerevisiae mec2-1 strain, stronger effect = higher value
# In short: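 Each compound was tested on mec2-1 yeast, a strain altered in DNA damage repair or cell cycle control. Growth inhibition is reported relative to vehicle.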
# [6] = NCI Yeast Anticancer Drug Screen. Data for the rad14 strain (AID 159);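 note: 0% = growth of vehicle-treated control cultures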; conditions: S. cerevisiae rad14 strain growth inhibition, stronger effect = higher value
# In short: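 Compound-treated yeast with a defined DNA-repair lesion; growth inhibition normalised to vehicle-treated cultures.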
# [7] = NCI Yeast Anticancer Drug Screen. Data for the sgs1 mgt1 strain (AID 161);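 note: 0% = growth of cultures given vehicle only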; conditions: S. cerevisiae sgs1 mgt1 strain, stronger effect = higher value
# In short: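 Mutant yeast exposed to compound; growth scored against vehicle-only wells.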
# [8] = NCI Yeast Anticancer Drug Screen. Data for the CLN2oe strain (AID 163);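 note: 0% = growth of vehicle-only control cultures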; conditions: S. cerevisiae CLN2oe strain, stronger effect = higher value
# In short: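 First, the altered yeast strain was treated with each compound; second, its growth was measured; finally, inhibition was derived by comparison with vehicle controls.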
# [9] = NCI Yeast Anticancer Drug Screen. Data for the cln2 rad14 strain (AID 165);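 note: 0% = growth equal to vehicle treated cultures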; conditions: S. cerevisiae cln2 rad14 strain, stronger effect = higher value
# In short: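 Test compounds were added to cln2 rad14 yeast cultures; inhibition of growth was then determined by comparison with vehicle treatment.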
# [10] = NCI Yeast Anticancer Drug Screen. Data for the bub3 strain (AID 167); conditions: S. cerevisiae bub3 mutant strain, stronger effect = higher value
# In short: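 Growth of a checkpoint-deficient yeast mutant is measured after compound exposure. Values represent inhibition relative to vehicle.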
# [11] = NCI Yeast Anticancer Drug Screen. Data for the wt2 strain (AID 169);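 note: 0% = growth of vehicle-treated yeast cultures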; conditions: S. cerevisiae wt2 strain growth inhibition, stronger effect = higher value
# In short: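 The panel's yeast strains carry defined changes in DNA repair or cell cycle genes. Each strain is grown with compound, and growth loss is scored relative to vehicle.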
# [12] = NCI Yeast Anticancer Drug Screen. Data for the mlh1 strain (AID 171);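 note: 0% = growth of vehicle-treated control cultures of the same strain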; conditions: S. cerevisiae mlh1 strain growth inhibition, stronger effect = higher value
# In short: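 Inhibition values reflect reduced yeast growth in the presence of compound, referenced to vehicle controls, using a strain chosen for its alteration in DNA repair or cell cycle control.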
# [13] = NCI Yeast Anticancer Drug Screen. Data for the sgs1 strain (AID 173);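 note: 0% = growth of vehicle-only control cultures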; conditions: S. cerevisiae sgs1 mutant, stronger effect = higher value
# In short: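 Vehicle-treated cultures served as reference for growth inhibition of a yeast strain altered in DNA damage repair or cell cycle control after compound exposure.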
# [14] = NCI Yeast Anticancer Drug Screen. Data for the mlh1 rad18 strain (AID 175); conditions: S. cerevisiae mlh1 rad18 strain growth inhibition, stronger effect = higher value
# In short: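 Inhibition values reflect reduced growth of mutant yeast versus vehicle-treated controls following compound exposure; the mutations affect DNA damage repair.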
# [15] = NCI Yeast Anticancer Drug Screen. Data for the rad18 strain (AID 177); conditions: S. cerevisiae rad18 mutant growth inhibition, stronger effect = higher value
# In short: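 Steps: expose repair-mutant yeast to compound; measure growth; express as inhibition relative to vehicle control.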
# [16] = at 5.0 µM (retest, dose inferred, filed as 0.5)
# [17] = at 50.0 µM (retest, dose inferred, filed as 5.0)
smiles,measurement,setting,value
O=C(CSS(=O)(=O)O)c1ccccc1,growth inhibition,[1]; at 1.2 µM,0%
same,growth inhibition,[1]; at 3.7 µM,5%
same,growth inhibition,[1]; at 11.0 µM,2%
same,growth inhibition,[1]; at 33.0 µM,5%
same,growth inhibition,[1]; at 100.0 µM,12%
same,growth inhibition,[2]; at 1.2 µM,-4%
same,growth inhibition,[2]; at 3.7 µM,-9%
same,growth inhibition,[2]; at 11.0 µM,11%
same,growth inhibition,[2]; at 33.0 µM,67%
same,growth inhibition,[2]; at 100.0 µM,91% (active)
same,growth inhibition,[3]; at 1.2 µM,-1%
same,growth inhibition,[3]; at 3.7 µM,-3%
same,growth inhibition,[3]; at 11.0 µM,-1%
same,growth inhibition,[3]; at 33.0 µM,2%
same,growth inhibition,[3]; at 100.0 µM,7%
same,growth inhibition,[4]; at 1.2 µM,-1%
same,growth inhibition,[4]; at 3.7 µM,-1%
same,growth inhibition,[4]; [16],6%
same,growth inhibition,[4]; at 11.0 µM,2%
same,growth inhibition,[4]; at 33.0 µM,2%
same,growth inhibition,[4]; [17],54%
same,growth inhibition,[4]; at 50.0 µM,10.8%
same,growth inhibition,[4]; at 100.0 µM,16%
same,growth inhibition,[5]; at 1.2 µM,-4%
same,growth inhibition,[5]; at 3.7 µM,-5%
same,growth inhibition,[5]; [16],-15%
same,growth inhibition,[5]; at 11.0 µM,0%
same,growth inhibition,[5]; at 33.0 µM,9%
same,growth inhibition,[5]; [17],-6%
same,growth inhibition,[5]; at 50.0 µM,19.9%
same,growth inhibition,[5]; at 100.0 µM,24%
same,growth inhibition,[6]; at 1.2 µM,2%
same,growth inhibition,[6]; at 3.7 µM,3%
same,growth inhibition,[6]; at 11.0 µM,5%
same,growth inhibition,[6]; at 33.0 µM,9%
same,growth inhibition,[6]; at 100.0 µM,19%
same,growth inhibition,[7]; [16],-9%
same,growth inhibition,[7]; [17],69%
same,growth inhibition,[7]; at 50.0 µM,35.3%
same,growth inhibition,[8]; at 1.2 µM,-5%
same,growth inhibition,[8]; at 3.7 µM,-14%
same,growth inhibition,[8]; at 11.0 µM,-11%
same,growth inhibition,[8]; at 33.0 µM,2%
same,growth inhibition,[8]; at 100.0 µM,28%
same,growth inhibition,[9]; [16],6%
same,growth inhibition,[9]; [17],15%
same,growth inhibition,[9]; at 50.0 µM,18.2%
same,growth inhibition,[10]; at 1.2 µM,0%
same,growth inhibition,[10]; at 3.7 µM,-5%
same,growth inhibition,[10]; [16],-17%
same,growth inhibition,[10]; at 11.0 µM,-1%
same,growth inhibition,[10]; at 33.0 µM,18%
same,growth inhibition,[10]; [17],76% (active)
same,growth inhibition,[10]; at 50.0 µM,34.5%
same,growth inhibition,[10]; at 100.0 µM,47%
same,growth inhibition,[11]; at 1.2 µM,-2%
same,growth inhibition,[11]; at 3.7 µM,-1%
same,growth inhibition,[11]; at 11.0 µM,1%
same,growth inhibition,[11]; at 33.0 µM,6%
same,growth inhibition,[11]; at 100.0 µM,15%
same,growth inhibition,[12]; at 1.2 µM,-4%
same,growth inhibition,[12]; at 3.7 µM,1%
same,growth inhibition,[12]; at 11.0 µM,3%
same,growth inhibition,[12]; at 33.0 µM,12%
same,growth inhibition,[12]; at 100.0 µM,24%
same,growth inhibition,[13]; at 1.2 µM,0%
same,growth inhibition,[13]; at 3.7 µM,2%
same,growth inhibition,[13]; at 11.0 µM,13%
same,growth inhibition,[13]; at 33.0 µM,29%
same,growth inhibition,[13]; at 100.0 µM,51%
same,growth inhibition,[14]; [16],31%
same,growth inhibition,[14]; [17],89% (active)
same,growth inhibition,[14]; at 50.0 µM,35%
same,growth inhibition,[15]; at 1.2 µM,5%
same,growth inhibition,[15]; at 3.7 µM,20%
same,growth inhibition,[15]; at 11.0 µM,62%
same,growth inhibition,[15]; at 33.0 µM,84% (active)
same,growth inhibition,[15]; at 100.0 µM,89% (active)
Cc1cccc(N2CCN(C(=O)/C(=C/c3ccccc3)NC(=O)c3ccccc3)CC2)c1,growth inhibition,[1]; at 1.2 µM,-3%
same,growth inhibition,[1]; at 3.7 µM,-1%
same,growth inhibition,[1]; at 11.0 µM,-2%
same,growth inhibition,[1]; at 33.0 µM,24%
same,growth inhibition,[1]; at 100.0 µM,31%
same,growth inhibition,[2]; at 1.2 µM,2%
same,growth inhibition,[2]; at 3.7 µM,0%
same,growth inhibition,[2]; at 11.0 µM,0%
same,growth inhibition,[2]; at 33.0 µM,2%
same,growth inhibition,[2]; at 100.0 µM,-9%
same,growth inhibition,[3]; at 1.2 µM,-4%
same,growth inhibition,[3]; at 3.7 µM,-4%
same,growth inhibition,[3]; at 11.0 µM,0%
same,growth inhibition,[3]; at 33.0 µM,44%
same,growth inhibition,[3]; at 100.0 µM,54%
same,growth inhibition,[4]; at 1.2 µM,-4%
same,growth inhibition,[4]; at 3.7 µM,-48%
same,growth inhibition,[4]; [16],-1%
same,growth inhibition,[4]; at 11.0 µM,29%
same,growth inhibition,[4]; at 33.0 µM,59%
same,growth inhibition,[4]; [17],48%
same,growth inhibition,[4]; at 50.0 µM,12.3%
same,growth inhibition,[4]; at 100.0 µM,68%
same,growth inhibition,[5]; at 1.2 µM,-1%
same,growth inhibition,[5]; at 3.7 µM,0%
same,growth inhibition,[5]; [16],-3%
same,growth inhibition,[5]; at 11.0 µM,8%
same,growth inhibition,[5]; at 33.0 µM,36%
same,growth inhibition,[5]; [17],-26%
same,growth inhibition,[5]; at 50.0 µM,2.95%
same,growth inhibition,[5]; at 100.0 µM,43%
same,growth inhibition,[6]; at 1.2 µM,-4%
same,growth inhibition,[6]; at 3.7 µM,-6%
same,growth inhibition,[6]; at 11.0 µM,0%
same,growth inhibition,[6]; at 33.0 µM,28%
same,growth inhibition,[6]; at 100.0 µM,35%
same,growth inhibition,[7]; [16],0%
same,growth inhibition,[7]; [17],56%
same,growth inhibition,[7]; at 50.0 µM,-13.3%
same,growth inhibition,[8]; at 1.2 µM,-6%
same,growth inhibition,[8]; at 3.7 µM,-6%
same,growth inhibition,[8]; at 11.0 µM,3%
same,growth inhibition,[8]; at 33.0 µM,38%
same,growth inhibition,[8]; at 100.0 µM,33%
same,growth inhibition,[9]; [16],-5%
same,growth inhibition,[9]; [17],35%
same,growth inhibition,[9]; at 50.0 µM,-12.5%
same,growth inhibition,[10]; at 1.2 µM,-3%
same,growth inhibition,[10]; at 3.7 µM,-1%
same,growth inhibition,[10]; [16],-41%
same,growth inhibition,[10]; at 11.0 µM,5%
same,growth inhibition,[10]; at 33.0 µM,41%
same,growth inhibition,[10]; [17],38%
same,growth inhibition,[10]; at 50.0 µM,10.1%
same,growth inhibition,[10]; at 100.0 µM,38%
same,growth inhibition,[11]; at 1.2 µM,-2%
same,growth inhibition,[11]; at 3.7 µM,6%
same,growth inhibition,[11]; at 11.0 µM,1%
same,growth inhibition,[11]; at 33.0 µM,38%
same,growth inhibition,[11]; at 100.0 µM,46%
same,growth inhibition,[12]; at 1.2 µM,-1%
same,growth inhibition,[12]; at 3.7 µM,-2%
same,growth inhibition,[12]; at 11.0 µM,4%
same,growth inhibition,[12]; at 33.0 µM,41%
same,growth inhibition,[12]; at 100.0 µM,48%
same,growth inhibition,[13]; at 1.2 µM,-2%
same,growth inhibition,[13]; at 3.7 µM,2%
same,growth inhibition,[13]; at 11.0 µM,16%
same,growth inhibition,[13]; at 33.0 µM,53%
same,growth inhibition,[13]; at 100.0 µM,59%
same,growth inhibition,[14]; [16],1%
same,growth inhibition,[14]; [17],64%
same,growth inhibition,[14]; at 50.0 µM,25.9%
same,growth inhibition,[15]; at 1.2 µM,-2%
same,growth inhibition,[15]; at 3.7 µM,0%
same,growth inhibition,[15]; at 11.0 µM,5%
same,growth inhibition,[15]; at 33.0 µM,51%
same,growth inhibition,[15]; at 100.0 µM,70% (active)
